# Bioassay records deposited in PubChem BioAssay by several laboratories.
# GDH-TPI counter – GDH-TPI coupled enzyme inhibition counter-screen; actives 1.2% (n = 360,000); inhibition, % at 4.8 µM; GDH-TPI coupled enzyme counterscreen, NADH absorbance; AID 588335; in the data active means inhibition above about 30%;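 further: 0% = DMSO wells and 100% = wells lacking the enzyme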
# PrPC surface inh – cell surface PrPC inhibition, primary TR-FRET screen; P04156; TR-FRET read-out; inhibition, % at 13.8 µM; actives 0.43% (n = 370,000); in the data active means inhibition above about 24%; further: 0% = median of the test wells and 100% = reference compound wells
# RecA splice inh – Mtb RecA intein splicing inhibition | actives 0.75% (n = 290,000) | inhibition, % (concentration not given with the values) | P9WHJ3 | cell-free RecA intein splicing, fluorescence; in the data active means inhibition above about 30%;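 further: 0% = vehicle wells and 100% = reference inhibitor control wells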
# FBA Mtb inh – inhibits M. tuberculosis FBA enzyme. purified M. tuberculosis FBA, fluorescence read-out. inhibition, % at 1 µM. P9WQA3. actives 2.3% (n = 360,000); in the data active means inhibition above about 27%;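 further: 0% = vehicle and 100% = reference inhibitor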
# Target sequence (P9WQA3 whole entry, looked up): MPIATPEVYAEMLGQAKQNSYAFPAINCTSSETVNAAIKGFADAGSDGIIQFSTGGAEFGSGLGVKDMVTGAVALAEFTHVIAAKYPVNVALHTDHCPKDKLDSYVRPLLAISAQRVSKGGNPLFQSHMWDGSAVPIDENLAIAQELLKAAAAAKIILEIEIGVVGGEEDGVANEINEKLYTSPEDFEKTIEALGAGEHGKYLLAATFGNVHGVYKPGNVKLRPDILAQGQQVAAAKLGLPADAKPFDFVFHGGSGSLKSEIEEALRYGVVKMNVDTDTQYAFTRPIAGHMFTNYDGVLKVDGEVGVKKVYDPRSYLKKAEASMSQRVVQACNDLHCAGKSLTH
# BJeLR lethal – BJeLR cell viability loss | actives 0.17% (n = 300,000) | inhibition, % (no concentration beside the values) | BJeLR (HRASV12) viability, CellTiter-Glo ATP luminescence, 48 h; in the data active means inhibition above about 50%
# An asterisk follows results filed as active; nt = no result shown; + = active, no number. Rows were chosen to be rich in hits. Some 4.2% of all compounds tested hit in one or more screens of this group.
SMILES,GDH-TPI counter,PrPC surface inh,RecA splice inh,FBA Mtb inh,BJeLR lethal
Cc1cn(-c2cc(NC(=O)c3ccc(C)c(Nc4nccc(-c5cccnc5)n4)c3)cc(C(F)(F)F)c2)cn1,nt,0,nt,nt,nt
COc1ccc(OC)c2c(C)cc(N3CCCN(C)CC3)nc12,-1,0,0,31*,-2
COc1ccc(C[N+]2=C(N)NC3=C(C)Cn4c(=O)n(-c5ccccc5)c(=O)n4C3C2)c(OC)c1 (stereo not given),nt,0,nt,nt,nt
CCOC(=O)[C@H](Cc1ccccc1)NC(=O)[C@H]1C[C@@]2(N3CCCCC3)c3ccccc3N(C(=O)OC(C)(C)C)[C@H]2N1C(=O)OC(C)(C)C,nt,10,nt,nt,nt
Clc1ccc(-c2nc3nc4ccccc4nc3n2Cc2ccco2)cc1,23,-18,nt,16,nt
CN(C)S(=O)(=O)c1cccc(-c2cn3cccnc3n2)c1,6,-4,-7,173*,-2
CSc1ccc(C(=O)c2[nH]c(=O)[nH]c2C)cc1,32*,-5,-4,-5,-23
O=C(Nc1nc2c(s1)CCCC2=O)c1cnccn1,32*,-6,3,2,1
COc1ccc(-c2cc(=O)[nH]c(=O)[nH]2)cc1,17,5,5,-4,7
C[C@H]1[C@@H](C(=O)N2CCCC2)CC(=O)/C(=N/OCc2ccccc2)C[C@@H]1c1ccccc1,nt,1,nt,nt,nt
CC(=O)N(CCN(C(C)=O)c1ccccc1)c1ccccc1,-2,-1,-3,2,0
COc1ccc(-c2cc(=O)oc3cc(OC(C)C(=O)NC4CC4)ccc23)cc1 (stereo not given),4,-1,-1,1,8
O=C(N/N=C/C=C/c1ccco1)c1cccnc1,38*,0,3,-4,1
O=C(CN1C(=O)NC2(CCCCC2)C1=O)Oc1ccc2ccc(=O)oc2c1,14,-7,nt,+,nt
Cc1cccn2c(=O)c3cc(C(=O)NCCN4CCOCC4)c(=N)n(CCN4CCOCC4)c3nc12,11,-21,-32,151*,-8
O=C1N=C(N2CCN(c3ccccc3)CC2)S/C1=C\c1ccco1,30,-7,1,-3,-7
Cc1occc1C(=O)N/N=C/C(Br)=C/c1ccccc1,11,14,3,-3,13
COc1cccc(N2CCN(C(=O)COc3cc(=O)n(C)c4ccccc34)CC2)c1,nt,-4,nt,nt,nt
COC(=O)[C@@H](CC(C)C)CP(=O)(OC)[C@@H](C)NC(=O)OCc1ccccc1 (stereo not given in full),nt,-9,nt,nt,nt
Cc1nn(Cc2ccccc2)c(C)c1/C=N/NC(=O)c1ccccc1O,36*,4,-6,-1,4
CCCc1[nH]nc2c1C(/C(C)=C/c1ccccc1)C(C#N)=C(N)O2 (stereo not given),-3,4,7,-2,-3
O=C(O)c1sc2cc(C(F)(F)F)cnc2c1-c1ccccn1,12,10,1,146*,3
CCCC(=O)NC(c1ccc(OCC)cc1)c1ccc(OC)c(OC)c1 (stereo not given),10,8,2,156*,-3
Cc1cccc(Nc2nc(N)nc(N)c2N=O)c1,31*,-46,nt,-1,nt
COC(=O)[C@H](N[C@H](/C=C/c1ccccc1)[C@@H](O)Cc1ccccc1)c1ccccc1,nt,2,nt,nt,nt
SMILES,GDH-TPI counter,PrPC surface inh,RecA splice inh,FBA Mtb inh,BJeLR lethal
C#CCn1c(=NC(=O)CN2C(=O)CCC2=O)sc2cccc(OC)c21,2,-3,-2,14,-7
Cn1cc(C(=O)N/N=C/C=C/c2ccccc2)ccc1=O,40*,-15,-1,-4,1
Cc1cc(C(=O)O[C@@H]2CCC[C@@]3(C(=O)N(Cc4ccccc4)c4ccccc43)[C@H]2NC(=O)CCc2ccccc2)no1,nt,8,nt,nt,nt
COC(=O)/C=C1\S/C(=N/N=C/c2ccco2)NC1=O,33*,-13,0,-8,6
CC[C@@H](CCCCCC#N)CCC(=O)N(c1ccccc1)c1ccccc1,nt,5,nt,nt,nt
Cc1ccc(-c2cc(C(=O)NN=Cc3ccc(F)cc3)[nH]n2)cc1C,nt,-9,nt,nt,nt
CSc1nc(=S)c2[nH]c(=S)[nH]c2[nH]1,33*,11,-4,-2,-8
COc1cc(Cn2c3ccc(NC(=O)NCCc4ccccc4)cc3c(=O)n2C)ccc1F,2,10,nt,145*,nt
CCOc1ccccc1N1CCN(Cc2cn[nH]c2-c2ccc(F)cc2)CC1,2,-5,2,31*,6
COC(=O)[C@]12C[C@H](CC(=O)NCc3ccc(C)o3)C(=O)N(Cc3cccc4ccccc34)C1=C[C@H](C(C)C)O[C@@H]2C1CC1,nt,10,nt,nt,nt
O=c1cc(-c2ccc(O)c(-c3c(O)cc(O)c4c(=O)cc(-c5ccc(O)cc5)oc34)c2)oc2cc(O)cc(O)c12,33*,1,6,-1,-1
CC1(C(=O)NCc2cccc(Cl)c2)Cc2c(-c3ccccc3)ccnc2O1 (stereo not given),0,-3,nt,0,nt
CCOC(=O)Cc1nnc(NC(=O)COc2ccc(F)cc2)s1,2,-3,-1,4,-17
Cc1c(NC(=O)C2CCCN(S(=O)(=O)c3c(C(C)C)cc(C(C)C)cc3C(C)C)C2)c(=O)n(-c2ccccc2)n1C (stereo not given),nt,4,nt,nt,nt
COC(=O)Cn1cc(/C=N/NC(=O)c2ccc(C#N)cc2F)c2ccccc21,38*,-3,0,-1,2
N/C(=N\OC(=O)/C=C/c1ccccc1)c1ccccn1,9,1,-2,-4,7
C[C@H]1O[C@@H](OC2CC[C@]3(C=O)[C@H]4CC[C@]5(C)[C@@H](C6=CC(=O)OC6)CC[C@]5(O)[C@@H]4CC[C@]3(O)C2)CC2OC(C)(C)OC21 (stereo not given in full),6,-4,0,1,69*
O=C1NC(=O)N(c2ccccc2)C(=O)/C1=C\C=C\c1ccccc1,5,-5,nt,1,38
Cc1cc(C)c2c3c(sc2n1)C(c1cccc(F)c1)C(C#N)=C(N)O3 (stereo not given),9,-3,nt,64*,-8
CC(=O)COc1cc(C)cc2oc(=O)cc(-c3ccccc3)c12,10,-4,0,2,4
O=C(Nc1cccc(-c2nc3ccccc3[nH]2)c1)c1ccco1,8,-4,-9,4,5
COC(=O)C1C2c3ccccc3OC1(C)N=c1s/c(=C/c3cn(C)nc3C)c(=O)n12 (stereo not given),55*,-27,0,-7,-4
CC(C)n1c(=NC(=O)c2ccco2)c(C#N)cc2c(=O)n3ccccc3cc21,5,-20,-233,+,3
COc1ccc(/C=N/NC(=O)c2ccc3nc[nH]c3c2)c(OC)c1,35*,1,-1,0,-3
O=[N+]([O-])c1ccc(Oc2ccc(/C=N/O)cc2)nc1,6,-31,nt,3,2
N#CC1=C(N)SC(N)=C(C#N)C1c1cccc(O)c1,-2,27*,-4,1,7
